{"source": "PubChem BioAssay (NCATS)", "note": "Inconclusive results are not listed. The source made the active and inactive calls. The call rests on the fitted dose curve; in most records, active means well fitted inhibition curve with a large enough effect; inconclusive means small, poorly fitted or top-dose-only effect; inactive means flat fitted curve, though single readings scatter. Potency means the concentration at half of the fitted maximal effect.", "data": [{"system": "PC15", "test": "qHTS profiling for inhibitors of Plasmodium falciparum proliferation (AID 504749); further: nearly all actives have a fitted effect of over 60% in size;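 on activity, negative = inhibition: 0% = DMSO vehicle and full inhibition = artemisinin control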", "details": "P. falciparum in erythrocytes, SYBR Green DNA, 72 h; series mostly up to 12.8 µM; activity, negative = inhibition: at the top concentration", "procedure,_shortened": "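Quantitative HTS: compounds pinned into medium, infected erythrocytes added (0.3% parasitemia, 2.5% hematocrit), 72 h culture at 37 C under 5% CO2. Saponin/Triton lysis with SYBR Green I, overnight RT, then fluorescence read.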", "values": [{"smiles": "CC1(C)S[C@H]2C(NC(=O)[C@@H](N)c3ccc(O)cc3)C(=O)N2[C@@H]1C(=O)O", "note": "(some centres not stated)", "activity, negative = inhibition": "0.384% [at 28.7 µM] (inactive)"}, {"smiles": "CN(C)CCc1c[nH]c2ccc(CC3COC(=O)N3)cc12", "note": "(configuration not stated)", "activity, negative = inhibition": "2.57% [at 28.7 µM] (inactive)"}, {"smiles": "C[C@@]12CCC(=O)C=C1C=CC1C2CC[C@]2(C)C1CC[C@@]21CCC(=O)O1", "note": "(some centres not stated)", "activity, negative = inhibition": "-7.59% [at 28.7 µM] (inactive)"}, {"smiles": "NC(CCC(=O)N[C@@H](CS)C(=O)NCC(=O)O)C(=O)O", "note": "(some centres not stated)", "Potency": "5.01 µM (active)"}, {"smiles": "CC(C)Oc1ccc2c(=O)cc(-c3ccccc3)oc2c1", "activity, negative = inhibition": "10.2% [at 28.7 µM] (inactive)"}, {"smiles": "CCCCCCCCCc1ccc(OCCOCCOCCOCCOCCOCCOCCOCCOCCO)cc1", "activity, negative = inhibition": "-29.4% [at 28.7 µM] (inactive)"}, {"smiles": "N[C@@H]1C(O)OC(CO)C(O)C1O", "note": "(some centres not stated)", "activity, negative = inhibition": "10.5% [at 28.7 µM] (inactive)"}, {"smiles": "CC(=O)OCC(=O)[C@@]12OC3(CCCC3)OC1CC1C3CCC4=CC(=O)C=C[C@@]4(C)[C@]3(F)C(O)C[C@]12C", "note": "(some centres not stated)", "activity, negative = inhibition": "-25.6% [at 28.7 µM] (inactive)"}, {"smiles": "CCC1OC(=O)CC(O)C(C)[C@@H](O[C@@H]2OC(C)[C@H](O[C@@H]3C[C@@](C)(O)C(O)C(C)O3)C(N(C)C)C2O)[C@H](CC=O)CC(C)C(=O)/C=C/C(C)=C/[C@@H]1COC1OC(C)C(O)C(OC)[C@@H]1OC", "note": "(some centres not stated)", "activity, negative = inhibition": "-20.1% [at 28.7 µM] (inactive)"}, {"smiles": "CC(=O)[C@]1(O)CCC2C3C=C(Cl)C4=CC(=O)C5CC5[C@@]4(C)C3CC[C@]21C", "note": "(some centres not stated)", "activity, negative = inhibition": "-0.762% [at 28.7 µM] (inactive)"}, {"smiles": "CO[C@]12C(COC(N)=O)C3=C(C(=O)C(C)=C(N)C3=O)N1CC1NC12", "note": "(some centres not stated)", "Potency": "1.41 µM (active)"}, {"smiles": "C[C@@]12C=CC(=O)C=C1CCC1C3CC(O)[C@@](O)(C(=O)CO)[C@]3(C)CC(O)[C@]12F", "note": "(some centres not stated)", "activity, negative = inhibition": "10.7% [at 28.7 µM] (inactive)"}, {"smiles": "CCC1OC(=O)C(C)[C@@H](O[C@H]2C[C@@](C)(OC)C(O)C(C)O2)C(C)[C@@H](O[C@@H]2OC(C)CC(N(C)C)C2O)[C@@](C)(O)CC(C)C(=O)[C@@H](C)C(O)[C@]1(C)O", "note": "(some centres not stated)", "activity, negative = inhibition": "4.46% [at 28.7 µM] (inactive)"}, {"smiles": "CC1C2CCC3C4CC=C5CC(N(C)C)CC[C@@]5(C)C4CC[C@@]32CN1C", "note": "(some centres not stated)", "activity, negative = inhibition": "-18.8% [at 28.7 µM] (inactive)"}, {"smiles": "COC1CC(O[C@H]2/C(C)=C/CC3CC(C[C@]4(CCC(C)C(C5CCCCC5)O4)O3)OC(=O)[C@H]3C=C(C)/C(=N/O)C4OC/C(=C\\C=C\\[C@@H]2C)[C@@]43O)OC(C)C1O", "note": "(some centres not stated)", "activity, negative = inhibition": "-11.9% [at 28.7 µM] (inactive)"}, {"smiles": "CCC(C)C(=O)OC1CC(O)C=C2C=CC(C)C(CCC(O)CC(O)CC(=O)O)C21", "note": "(configuration not stated)", "activity, negative = inhibition": "5.79% [at 28.7 µM] (inactive)"}, {"smiles": "OCC1OC(n2cnc3c(=S)nc[nH]c32)C(O)C1O", "note": "(configuration not stated)", "activity, negative = inhibition": "21.7% [at 28.7 µM] (inactive)"}]}]}
